This is an account of results in PubChem BioAssay AID738 (SRMLSC, 2007).

Each structure is given as a SMILES string. The campaign covered roughly 98,000 compounds. About 4,900 (5%) were called active. Only a selection was taken, and actives are over-represented in it overall. A number with no mark means an inactive call. No stated cut-off is given here; in the data, active means inhibition above about 30%; inactive means the rest.

A short description of the assay: yeast control strain growth suppression – counter-screen for post-Golgi transport modulator project, primary screen (AID 738). The following applies: efflux-deficient yeast background strain, growth absorbance A615, 16 h; at 10 µM; stronger effect = higher value.
In the case of `COc1ccc(C(=O)N2CCc3cc(OC)c(OC)cc3C2c2cccc([N+](=O)[O-])c2)cc1` (stereo unspecified), the inhibition was 20%.

`COc1ccc(Oc2coc3cc(OC(=O)c4cncc(Br)c4)ccc3c2=O)cc1`: the inhibition was -3.94%.

As to `O=C(COC(=O)c1n[nH]c2ccccc12)NCc1ccccc1`, the inhibition is 4.29%.

Take `COc1ccccc1N1CCN(C(=O)c2cc(-c3ccc(Br)cc3)on2)CC1`: the inhibition was 33.2% (active).

As to `CCOc1ccc(C(CCc2ccccc2)NC(=O)c2ccc(OC)c(OC)c2)cc1OCC` (stereo unspecified), the inhibition is -3.35%.

As to `COc1ccc(OCC(=O)NCCc2ccc(S(N)(=O)=O)cc2)cc1`, the inhibition is -0.6%.

On to `CCCC(=O)N1CCc2[nH]c3ccccc3c2C1`, for which the inhibition is -9.39%.

With `OC(COc1ccc2ccccc2c1)CN1CCOCC1` (stereo unspecified), the inhibition is 15.5%.

On to `COc1ccc(/C(O)=C2\C(=O)C(=O)N(Cc3ccco3)C2c2ccc(OC)cc2OC)cc1` (stereo unspecified), for which the inhibition was -3.5%.

Consider `Cc1nnc(NC(=O)Nc2ccc(Cl)c(Cl)c2)s1`, for which the inhibition was 3.53%.

In the case of `O=C(CSc1nc2ccccc2o1)N1c2ccccc2Sc2ccc(Cl)cc21`, the inhibition was 17%.

With `COc1cc(OC)c(C(=O)NC2CC(C)(C)NC(C)(C)C2)cc1OC`, the inhibition was -5.38%.

As for `Cc1c(NC(=O)CCCOc2ccccc2)cccc1[N+](=O)[O-]`, the inhibition is 2.57%.

Take `Cc1noc(C)c1S(=O)(=O)N(CC(=O)NCc1ccc(Cl)cc1)c1ccc2c(c1)OCO2`: the inhibition was 4.52%.

`C=C(C)COc1ccc(-c2n[nH]c(C)c2-c2ccccc2)c(O)c1`: the inhibition was 34.8% (active).

For the compound `O=C(Nc1ccc(-n2ccnc2P(=O)(O)c2ccccc2)cc1)c1ccccc1Br`, the inhibition was 13.2%.

Turning to `CCC1(C)Cc2c(sc3nnn(CC(=O)Nc4ccc(Cl)cc4)c(=O)c23)CO1` (stereo unspecified), the inhibition was 6.74%.

In the case of `O=c1cc(-c2ccccc2)nc(N2CCCCC2)[nH]1`, the inhibition is 45% (active).

Consider `CC(C)(C)Cc1nnc(NC(=O)c2cc(-c3ccccc3)nc3ccccc23)s1`, for which the inhibition was 9.13%.

For the compound `Cn1nc(C(F)(F)F)c(C(=O)Nc2cccc(C(F)(F)F)c2)c1SCc1ccc(Cl)cc1`, the inhibition was 9.33%.

On to `O=c1c2ccccc2nc2n1C(CSCc1cccc(C(F)(F)F)c1)CS2` (stereo unspecified), for which the inhibition was 4.97%.

On to `NC(=O)N1CCCC1C(=O)Nc1ccc(Cl)c(Cl)c1` (stereo unspecified), for which the inhibition was -1.15%.

For `COc1cccc(-c2nnc(SCCOc3ccc4c(C)cc(=O)oc4c3)o2)c1`, the inhibition is 7.69%.

Take `Cc1ccc(CNC(=O)c2ccccc2CCc2ccccc2)cc1`: the inhibition was 35.3% (active).

As to `O=C(CSc1nc(-c2ccco2)cc(C(F)(F)F)n1)NCc1cccs1`, the inhibition is 8.94%.

Regarding `C=CCn1c(SCC(=O)NCc2ccccc2)nnc1-c1cc(Br)ccc1O`, the inhibition is 1.48%.

Turning to `CC(C)Cn1c(N)c(C(=O)NCc2cccs2)c2nc3ccccc3nc21`, the inhibition is 35.7% (active).

As to `O=C(O)COc1ccc(-c2nccc(-c3cccs3)n2)cc1`, the inhibition was 0.28%.

Take `CS(=O)(=O)N(CC(=O)Nc1ccc(F)cc1F)c1cccc([N+](=O)[O-])c1`: the inhibition is -6.14%.

Turning to `Cc1c(Br)c([N+](=O)[O-])nn1C(C)C(=O)Nc1nccs1` (stereo unspecified), the inhibition was 23.8%.

Consider `CCOC(=O)C1(S(=O)(=O)c2ccc(Cl)cc2)CCN(Cc2ccccc2)CC1`, for which the inhibition was 4.55%.

With `COc1ccc(C(C#N)Nc2ccc(C)cc2)cc1` (stereo unspecified), the inhibition was 1.82%.

On to `COc1cccc(NC(=O)c2nn(C34CC5CC(CC(C5)C3)C4)cc2[N+](=O)[O-])c1`, for which the inhibition was 26.5%.

In the case of `CC(=O)N/C(=C/c1ccc(Cl)cc1)C(=O)NCCc1c[nH]c2ccccc12`, the inhibition was 17.4%.

As for `CCC(=O)c1ccc(OCC(O)CN2C(=O)NC(C)(C)C2=O)cc1` (stereo unspecified), the inhibition is 7.58%.

Regarding `CCS(=O)(=O)n1nc(-c2ccccc2)nc1SCc1ccccc1`, the inhibition is 31.2% (active).

Turning to `O=C(CCS(=O)(=O)c1cccc2nsnc12)N1CCN(c2ccccc2F)CC1`, the inhibition was 30.8% (active).

Consider `CCOc1ccccc1NC(=O)Nc1cc(OC)ccc1OC`, for which the inhibition was 14.3%.

On to `CC(C)C(C)NC(=O)COc1ncnc2ccccc12` (stereo unspecified), for which the inhibition was 27.4%.

For the compound `COC(=O)C1=C(C)Nc2ncnn2C1c1cccnc1` (stereo unspecified), the inhibition is 15%.

In the case of `O=C(c1ccc(F)cc1)c1c[nH]c(C(=O)NCc2cccnc2)c1`, the inhibition was 1.34%.

For the compound `Cn1cc(S(=O)(=O)N2CCC(Cc3ccccc3)CC2)c(=O)n(C)c1=O`, the inhibition is 2.66%.

Regarding `O=C(CC12CC3CC(CC(C3)C1)C2)Nc1ccc2c(c1)COC2=O`, the inhibition was 42.7% (active).

With `CCOC(=O)C1Sc2[nH]c(=O)sc2C(c2ccc(Cl)cc2)C1C(=O)OCC` (stereo unspecified), the inhibition was 12%.

Consider `CCOC(=O)c1c(-c2ccc(C)cc2C)csc1NC(=O)CSc1nnnn1C`, for which the inhibition was 66.1% (active).

On to `CCOC(=O)N1CCN(C(=O)c2ccc(CN(c3ccc(C)c(C)c3)S(C)(=O)=O)cc2)CC1`, for which the inhibition is 3.07%.

As to `COC(=O)c1[nH]c2ccccc2c1NC(=O)CN1CCCc2ccccc21`, the inhibition was 43.4% (active).

For `O=C1Nc2cc(Cl)c(Cl)cc2N(O)N1c1cc(Cl)cc(Cl)c1`, the inhibition was 33.2% (active).

On to `COc1c(C)cccc1C(=O)Nc1cc(Cl)ccc1N1CCOCC1`, for which the inhibition was 87.2% (active).

As to `O=c1onc(-c2cccs2)n1Cc1ccccc1`, the inhibition was 2.85%.

Turning to `CCn1c(SCC(=O)Nc2ccc(OC)c(OC)c2)nnc1-c1c[nH]c2ccccc12`, the inhibition is 7.39%.

Take `N#Cc1nc(Cc2ccccc2)oc1NCCc1ccccc1`: the inhibition is 21.1%.

In the case of `CC12c3ccccc3C(c3ccccc31)C1C(=O)N(Cc3cccnc3)C(=O)C12` (stereo unspecified), the inhibition was 4.53%.

In the case of `Cc1ccccc1-n1c(C)cc(/C=N/NC(=O)c2ccc(CN3CCOCC3)cc2)c1C`, the inhibition was 7.99%.

As for `c1ccc(Nc2nc(-c3ccncc3)cs2)nc1`, the inhibition is 4.87%.

Take `FC(F)(F)c1cc(-c2ccco2)nc(N2CCOCC2)n1`: the inhibition was 16.9%.

As to `COc1ccccc1N1CCN(CCCCOc2ccc(F)cc2)CC1`, the inhibition is -0.55%.

Consider `O=C(NCc1cccnc1)c1cccnc1Sc1ccc(Cl)cc1`, for which the inhibition is -2.08%.

As for `CCOC(=O)c1sc(NC(=O)CSc2ncccn2)c(C#N)c1C`, the inhibition was 21.6%.

With `CCCc1ccc(OCC(=O)NNC(=S)NC(=O)c2ccco2)cc1`, the inhibition is 33.4% (active).

As to `COc1cccc(-c2cc(C(=O)N/N=C/c3ccc(OC)c(COC(C)=O)c3)c3ccccc3n2)c1`, the inhibition was -0.83%.

As for `Cc1ccc(C(=O)c2c(NC(=O)c3ccncc3)sc3c2CCCC3)cc1`, the inhibition was 65.8% (active).

Consider `C=CCCC(=O)Nc1nc(C)c(-c2csc(Nc3ccc(Cl)cc3)n2)s1`, for which the inhibition was 50.3% (active).

`Clc1ccccc1-c1cc(COc2ccc3ccccc3c2)no1`: the inhibition was 1.75%.

Take `C=CCn1c(C)cc(C(=O)CN2C(=O)c3ccccc3C2=O)c1C`: the inhibition was 11.4%.

Take `O=C(O)c1ccc(NS(=O)(=O)c2cccc3nsnc23)cc1`: the inhibition is 18%.

`CCCCNC(=O)CSc1nc2ccc(NC(=O)CSc3nnc(COc4ccccc4C)n3C)cc2s1`: the inhibition was -0.61%.

`COc1ccc2[nH]c(=O)c(CN(Cc3nnnn3CCc3ccccc3)CC3CCCO3)cc2c1` (stereo unspecified): the inhibition is 5.93%.

Regarding `O=C1c2cccc3cc(Br)cc(c23)C(=O)N1Nc1ccccc1`, the inhibition was 12.1%.

As for `O=C(N/N=C\c1ccc(-c2ccc(Cl)c(Cl)c2)o1)C(=O)N1CCCC1`, the inhibition was -8.31%.

`COc1ccc(C(c2nnnn2Cc2cccs2)N2CCN(c3ccccc3)CC2)cc1OC` (stereo unspecified): the inhibition was 11.7%.

Turning to `CNC(=O)CSc1nnnn1-c1ccc(C)cc1C`, the inhibition was 24.1%.

Take `c1cnc(Nc2nc(-c3ccc4ccccc4c3)cs2)nc1`: the inhibition is 2.57%.

For the compound `S=C(NCc1cccs1)Nc1ccc(Cl)cc1`, the inhibition is 1.15%.

In the case of `CCOC(=O)N1CCN(C(=O)c2cc3c(ccc4ccccc43)oc2=O)CC1`, the inhibition is 3.76%.

On to `CCC(C)(C)n1nnnc1C(c1cccs1)N1CCN(c2nc3ccccc3s2)CC1` (stereo unspecified), for which the inhibition was 34.9% (active).

With `COc1ccccc1C1C2=C(COC2=O)Nc2cc3c(cc21)OCO3` (stereo unspecified), the inhibition is 6.27%.

Regarding `Cc1n[nH]c(=O)n1-c1ccc(Oc2ccccc2)cc1`, the inhibition was 20.1%.

Take `COc1ccc(N2CCN(Cc3ccc(Br)s3)CC2)cc1`: the inhibition is 1.68%.

On to `COc1ccc(-c2n[nH]c(C)c2-c2ccc(OC)c(OC)c2)c(O)c1`, for which the inhibition is 15%.

Consider `Cc1ccc(-c2nc(C)sc2CC(=O)O)cc1`, for which the inhibition was 6.8%.

Regarding `CCOC(=O)c1[nH]c2ccc(C)cc2c1N=C(C)N(C)C`, the inhibition was 30.6% (active).

Regarding `CC(=O)c1nn(-c2cccc(Br)c2)cc1C(=O)c1cccc2ccccc12`, the inhibition was 8.1%.

Regarding `Cc1ccc(-c2nc3c(cnn3-c3ccccc3)c(=O)o2)cc1`, the inhibition is 15.6%.

In the case of `Cc1ccc2c(c1)N(C(=O)CCC(=O)N1CCc3ccccc3C1)CCO2`, the inhibition was 36.4% (active).

With `Cc1cc(-c2ccc(/C=N/n3cnnc3)o2)c([N+](=O)[O-])cc1C`, the inhibition is 39.1% (active).

Regarding `Cc1cc(OC(=O)c2ccc(Cl)cc2)cc(=O)n1C`, the inhibition is -4.12%.

`Cc1[nH]nc(-c2ccc(OCc3cnn(-c4ccccc4)c3)cc2O)c1Oc1ccc(Cl)cc1`: the inhibition is 0%.

For the compound `CC(C)Oc1ccc(CCc2n[nH]c(=S)n2Cc2ccccc2)cc1`, the inhibition was -1.67%.

As to `Cc1ccc2c(c1)c1ncn(CCC3=CCCCC3)c(=O)c1n2C`, the inhibition is 21.9%.

In the case of `COc1ccc2c(c1)CCc1c(C(=O)Nc3c(C)n(C)n(-c4ccccc4)c3=O)noc1-2`, the inhibition is 21%.

With `O=C(COc1ccc2c(C(F)(F)F)cc(=O)oc2c1)Nc1ccc2c(c1)OCCO2`, the inhibition is 3.57%.

Consider `Cn1nnnc1SCC(=O)Nc1ccccc1C(=O)NC1CC1`, for which the inhibition was 2.02%.

In the case of `FC(F)(F)c1cc(-c2ccco2)nc(NCc2ccc(Cl)cc2)n1`, the inhibition was 25.8%.

Take `CCOC(=O)c1cc2cc(C)ccc2[nH]1`: the inhibition was 10.2%.

`c1ccc(CSc2ncnc3c2sc2nc(N4CCOCC4)c4c(c23)CCCC4)cc1`: the inhibition was 10.3%.
